# PubChem BioAssay (NCATS)
# Results filed as inconclusive are left out. Activity calls are given as the source filed them. Calls follow the shape of the dose curve; as a rule, active = well fitted inhibition curve with a large enough effect; inconclusive = small, poorly fitted or top-dose-only effect; inactive = flat fitted curve, though single readings scatter. Where a SMILES comes first, the peptide text is derived from it. [ ]: non-standard residue; d: D form. pGlu = O=C1CC[C@@H](C(=O)O)N1
# Target: Voltage-gated inwardly rectifying potassium channel KCNH2 (Homo sapiens) (UniProt Q12809)
# Sequence (Q12809 whole entry, looked up): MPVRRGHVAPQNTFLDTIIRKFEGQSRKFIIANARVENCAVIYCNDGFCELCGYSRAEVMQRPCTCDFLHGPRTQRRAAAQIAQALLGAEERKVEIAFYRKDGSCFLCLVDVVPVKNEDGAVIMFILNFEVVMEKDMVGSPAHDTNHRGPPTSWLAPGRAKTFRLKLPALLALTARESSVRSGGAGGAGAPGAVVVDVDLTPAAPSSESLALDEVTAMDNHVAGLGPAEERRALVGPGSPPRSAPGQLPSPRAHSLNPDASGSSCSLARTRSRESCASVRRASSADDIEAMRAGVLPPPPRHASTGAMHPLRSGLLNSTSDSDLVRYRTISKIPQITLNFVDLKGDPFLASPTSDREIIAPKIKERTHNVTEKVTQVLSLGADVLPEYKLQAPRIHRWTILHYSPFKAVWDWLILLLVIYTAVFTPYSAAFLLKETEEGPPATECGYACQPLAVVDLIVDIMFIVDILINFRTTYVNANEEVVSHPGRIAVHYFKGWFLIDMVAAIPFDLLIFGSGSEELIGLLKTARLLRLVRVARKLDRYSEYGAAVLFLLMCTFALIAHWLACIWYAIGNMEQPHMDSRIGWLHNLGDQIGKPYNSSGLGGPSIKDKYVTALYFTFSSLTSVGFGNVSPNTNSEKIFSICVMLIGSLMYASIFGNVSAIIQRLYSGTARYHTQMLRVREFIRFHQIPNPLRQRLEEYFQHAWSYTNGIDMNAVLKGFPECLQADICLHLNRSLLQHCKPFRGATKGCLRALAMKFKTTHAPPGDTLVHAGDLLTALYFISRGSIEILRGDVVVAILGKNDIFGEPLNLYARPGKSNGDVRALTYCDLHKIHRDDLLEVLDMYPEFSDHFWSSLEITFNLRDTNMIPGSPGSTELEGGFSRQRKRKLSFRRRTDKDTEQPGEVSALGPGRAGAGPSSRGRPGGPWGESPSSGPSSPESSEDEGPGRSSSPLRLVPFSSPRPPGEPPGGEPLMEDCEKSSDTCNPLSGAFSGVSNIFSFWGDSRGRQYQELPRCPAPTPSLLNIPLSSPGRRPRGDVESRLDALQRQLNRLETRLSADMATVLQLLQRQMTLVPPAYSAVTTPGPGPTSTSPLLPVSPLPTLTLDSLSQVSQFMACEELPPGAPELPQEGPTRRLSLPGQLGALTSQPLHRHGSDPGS
# Test: qHTS Assay for Small Molecule Inhibitors of the Human hERG Channel Activity (AID 588834);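 also: lower thallium flux fluorescence means stronger hERG block; nearly all actives have a fitted effect of over 50% in size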; as to activity change, negative = inhibition: top concentration of the series differs between compounds
# Conditions: U2OS BacMam hERG, FluxOR thallium flux fluorescence; series mostly up to 46.1 µM; activity change, negative = inhibition: at the top concentration
# How it was run: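 Blockade is seen as reduced FluxOR thallium-flux fluorescence in U2OS cells expressing hERG from a BacMam construct, in Opti-MEM with 2% FCS. Concentration-response data fitted to the Hill equation for AC50.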
# % is scaled to controls: 0 for no effect and ±100 for the full control effect; potency is read from the fitted curve at half-maximal effect.
SMILES,"activity change, negative = inhibition",Potency
CC1CCCC(C)N1NC(=O)c1ccc(Cl)c(S(N)(=O)=O)c1 (centres undefined),-3.38% [at 20.6 µM] (inactive),–
NC[C@@H]1O[C@H](O[C@H]2[C@@H](O)[C@H](O[C@@H]3[C@@H](O)[C@H](N)C[C@H](N)[C@H]3O[C@H]3O[C@H](CO)[C@@H](O)[C@H](O)[C@H]3N)O[C@@H]2CO)[C@H](N)[C@@H](O)[C@@H]1O,-7.02% (inactive),–
C[C@@H]1C[C@H]2[C@@H]3CCC4=CC(=O)C=C[C@]4(C)[C@@]3(F)[C@@H](O)C[C@]2(C)[C@@]1(O)C(=O)COC(=O)c1cccc(S(=O)(=O)O)c1,16.2% (inactive),–
CCC(Oc1ccccc1)C(=O)N[C@@H]1C(=O)N2[C@@H]1SC(C)(C)[C@@H]2C(=O)O (some centres undefined),13.4% (inactive),–
O=C1CC[C@@H](C(=O)N[C@H]2C[C@@H]2c2ccccc2)N1,21.5% (inactive),–
Cc1cc(O)c2c(c1)O[C@@]1(C)CC[C@H]3C(C)(C)CCCC34CO[C@@H]2[C@H]41 (some centres undefined),-29.4% (inactive),–
CC(C)=CCC/C(C)=C/CC/C(C)=C/CC/C(C)=C/CC1=C(C)C(=O)c2ccccc2C1=O,-1.6% (inactive),–
C=Cc1c(C)c2cc3nc(cc4[nH]c(cc5nc(cc1[nH]2)C(C)=C5CCC(=O)OC)c(CCC(=O)O)c4C)[C@@]1(C)C3=CC=C(C(=O)OC)[C@H]1C(=O)OC,1.17% (inactive),–
C=C1CC[C@H](O)CC1=C/C=C1\CCC[C@]2(C)[C@@H]([C@H](C)CCCC(C)(C)O)CC[C@@H]12,-4.45% (inactive),–
CC(C)(C)NCC(O)CSc1nc(-c2ccc(C(N)=O)s2)cs1 (centres undefined),-10% (inactive),–
CC(C)C[C@H](NC(=O)[C@@H](COC(C)(C)C)NC(=O)[C@H](Cc1ccc(O)cc1)NC(=O)[C@H](CO)NC(=O)[C@H](Cc1c[nH]c2ccccc12)NC(=O)[C@H](Cc1cnc[nH]1)NC(=O)[C@@H]1CCC(=O)N1)C(=O)N[C@@H](CCCN=C(N)N)C(=O)N1CCC[C@H]1C(=O)NNC(N)=O,15.7% (inactive),–
O=C(O)c1ccc(NC2OC[C@@H](O)[C@H](O)[C@H]2O)cc1 (some centres undefined),7.99% (inactive),–
O=C(O)CN(CC(=O)O)CC1=CC2C(=CC1=O)Oc1cc(O)c(CN(CC(=O)O)CC(=O)O)cc1C21OC(=O)c2ccccc21 (centres undefined),–,0.891 µM (active)
CC[C@H](C)[C@H](NC(=O)[C@H](Cc1ccccc1)NC(=O)[C@H](C)NC(=O)[C@H](CC(=O)O)NC(=O)[C@H](CCCCN)NC(=O)[C@H](CO)NC(=O)[C@@H]1CCCN1C(=O)[C@@H]1CCC(=O)N1)C(=O)NCC(=O)N[C@@H](CC(C)C)C(=O)N[C@@H](CCSC)C(N)=O ([pGlu]PSKDAFIGLM-NH2),4.37% (inactive),–
CO/N=C(\C(=O)N[C@@H]1C(=O)N2C(C(=O)O)=C(C[N+]3(C)CCCC3)CS[C@H]12)c1csc(N)n1,0.634% (inactive),–
CC[C@@H](C(=O)[C@@H](C)[C@@H](O)[C@H](C)[C@@H]1O[C@@H]([C@@H](CC)C(=O)O)CC[C@@H]1C)[C@H]1O[C@]2(C=C[C@@H](O)[C@]3(CC[C@@](C)([C@H]4CC[C@](O)(CC)[C@H](C)O4)O3)O2)[C@H](C)C[C@@H]1C,22.7% (inactive),–
C=N[C@@H](C(=O)N[C@@H]1C(=O)N2[C@@H]1SC(C)(C)[C@@H]2C(=O)O)c1ccccc1,10.4% (inactive),–
CO/N=C(\C(=O)N[C@@H]1C(=O)N2C(C(=O)[O-])=C(C[n+]3ccc(N)n3CCO)CS[C@H]12)c1csc(N)n1,13.6% (inactive),–
CC(O)[C@H]1CC[C@H]2[C@@H]3CC[C@@H]4C[C@@H](O)CC[C@]4(C)[C@H]3CC[C@]12C (some centres undefined),-11.5% (inactive),–
CCc1cn([C@H]2C[C@H](O)[C@@H](CO)O2)c(=O)[nH]c1=O,3.36% (inactive),–

SMILES,"activity change, negative = inhibition",Potency
C[C@@H](O)[C@H]1C(=O)N2C(C(=O)[O-])=C(SC3Cn4cnc[n+]4C3)[C@H](C)[C@H]12 (some centres undefined),7.8% (inactive),–
Cc1cccc(C)c1Nc1ncccc1C(=O)O,-14.1% (inactive),–
CCCCC(=O)O[C@H]1CC[C@H]2[C@@H]3CCc4cc(O)ccc4[C@H]3CC[C@]12C,-14.4% (inactive),–
CC(=O)O[C@@H]1CC2CCC1(C)C2(C)C (some centres undefined),-6.52% (inactive),–
CN[C@H](CC(C)C)C(=O)N[C@H]1C(=O)N[C@@H](CC(N)=O)C(=O)N[C@H]2C(=O)N[C@H]3C(=O)N[C@H](C(=O)N[C@@H](C(=O)O)c4cc(O)cc(O)c4-c4cc3ccc4O)[C@H](O)c3ccc(c(Cl)c3)Oc3cc2cc(c3O[C@@H]2O[C@H](CO)[C@@H](O)[C@H](O)[C@H]2O[C@H]2C[C@](C)(N)C(O)[C@H](C)O2)Oc2ccc(cc2Cl)[C@H]1O (some centres undefined),8.77% (inactive),–
NC(=O)c1ccc[n+]([C@@H]2O[C@H](COP(=O)([O-])OP(=O)(O)OC[C@H]3O[C@@H](n4cnc5c(N)ncnc54)[C@H](O)[C@@H]3O)[C@@H](O)[C@H]2O)c1,-2.86% [at 20.6 µM] (inactive),–
CCN1\C(=C/C=C/C=C/c2sc3ccccc3[n+]2CC)Sc2ccccc21,–,11.2 µM (active)
Cc1c(N)nc([C@H](CC(N)=O)NC[C@H](N)C(N)=O)nc1C(=O)N[C@H](C(=O)N[C@H](C)[C@@H](O)[C@H](C)C(=O)N[C@H](C(=O)NCCc1nc(-c2nc(C(=O)NCCCCN=C(N)N)cs2)cs1)[C@@H](C)O)[C@@H](O[C@@H]1O[C@@H](CO)[C@@H](O)[C@H](O)[C@@H]1O[C@H]1O[C@H](CO)[C@@H](O)[C@H](OC(N)=O)[C@@H]1O)c1cnc[nH]1,-4.86% (inactive),–
O=C(OC[C@H]1O[C@](O)(COC(=O)c2cccnc2)[C@@H](OC(=O)c2cccnc2)[C@@H]1OC(=O)c1cccnc1)c1cccnc1,-18.3% (inactive),–
C[C@H]1[C@@H](OC(=O)CCC(=O)O)O[C@@H]2OC3(C)CC[C@H]4[C@H](C)CC[C@@H]1[C@@]24OO3,3.74% (inactive),–
CCOC(=O)[C@H](CS)NCCN[C@@H](CS)C(=O)OCC,18.2% (inactive),–
COC(=O)[C@H]1[C@H]2C[C@@H]3c4[nH]c5cc(OC)ccc5c4CCN3C[C@H]2C[C@H](OC)[C@@H]1OC,–,4.47 µM (active)
NC(N)=NCC1COC2(CCCCC2)O1 (centres undefined),-3.48% [at 20.6 µM] (inactive),–
CCCC1C(=O)N2C(N(C)C)=Nc3ccc(C)cc3N2C1=O (centres undefined),-2.03% [at 20.6 µM] (inactive),–
C[C@@H]1C/C=C/C=C/C=C/C=C/[C@H](O[C@@H]2O[C@H](C)[C@@H](O)[C@H](N)[C@@H]2O)C[C@@H]2O[C@](O)(C[C@@H](O)C[C@H]3O[C@@H]3/C=C/C(=O)O1)C[C@H](O)[C@H]2C(=O)O,-11.6% (inactive),–
O=C1C2CC3CC1CC(O)(C3)C2,4.5% (inactive),–
CCCCCCCCCc1ccc(OCCOCCO)cc1,–,14.1 µM (active)
COc1ccc([C@@H]2CC(=O)c3c(O)cc(O[C@@H]4O[C@H](CO[C@@H]5O[C@@H](C)[C@H](O)[C@@H](O)[C@H]5O)[C@@H](O)[C@H](O)[C@H]4O)cc3O2)cc1O,17.6% [at 20.6 µM] (inactive),–
CC(=O)Nc1c(I)c(C(=O)N[C@H]2C(O)O[C@H](CO)[C@@H](O)[C@@H]2O)c(I)c(N(C)C(C)=O)c1I (some centres undefined),2.01% [at 20.6 µM] (inactive),–
